Measured values: PubChem BioAssay AID1063 (University of Pittsburgh Molecular Library Screening Center, 2008)
In all, about 200,000 compounds went through this assay and about 18,000 (9%) were called active. Cut-off read from the data, not from the text of the source: active = inhibition above about 50%; inactive = the rest. What follows is part of a selection rich in actives, with near analogues and random picks from the rest.

assay: antileishmanial activity against promastigotes – primary screen (AID 1063); details: Leishmania major promastigotes, resazurin fluorescence viability; at 10 µM; hits give high values;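 note: promastigotes grown with compound for 44 hours at 28 °C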

SMILES | inhibition
COCCCNC(=S)N(Cc1ccccc1)Cc1ccc(F)cc1 | 9.14% (inactive)
COc1ccc(Cl)cc1N(CC(=O)N/N=C/c1ccc(OCC(N)=O)cc1)S(C)(=O)=O | 30.9% (inactive)
COc1cc(OC)c(C(=O)OCC(=O)N2CC(=O)Nc3ccccc32)cc1OC | -4.64% (inactive)
CC(=O)c1ccc(NC(=O)C(C)NCc2ccc(Cl)cc2)cc1 (stereo unspecified) | -2.38% (inactive)
CCCC/S(C)=N/S(=O)(=O)c1ccc(C)cc1 (stereo unspecified) | -10.2% (inactive)
COc1cccc2sc(Nc3nc(C)c(C(C)=O)s3)nc12 | 98.4% (active)
COC(=O)c1ccc(Oc2nc(Nc3ccc(F)cc3)nc(N3CCCC3)n2)cc1 | 2.39% (inactive)
COc1ccc(CC(=O)N[C@@H](CCSC)c2nc3ccccc3[nH]2)cc1 | -4.82% (inactive)
COc1ccc(C2=NN(c3ccccc3)C(c3cccs3)C2)cc1 (stereo unspecified) | 44.3% (inactive)
CCN(CC)CCN(C(=O)c1ccc(N2C(=O)CCC2=O)cc1)c1nc2cc3c(cc2s1)OCO3 | 4.38% (inactive)
COc1cc(OC)cc(C(=O)OCC(=O)Nc2sccc2C(N)=O)c1 | 18.3% (inactive)
Cc1ccc(S(=O)(=O)N(C)CC(=O)OCC(=O)N2CC(=O)Nc3ccccc32)cc1 | 0.63% (inactive)
Cc1cc(C)c(NC(=O)CS(=O)CC(=O)Nc2cccnc2)c(C)c1 (stereo unspecified) | -5.42% (inactive)
CC(C)c1nc(N2CCOCC2)c(C#N)c2c1COC(C)(C)C2 | 4.48% (inactive)
CC(C)C(=O)Nc1oc(-c2ccccc2)cc1C#N | 0.64% (inactive)
CCOc1ccc(NS(=O)(=O)c2ccc(C)c(C(N)=O)c2)cc1 | -2.88% (inactive)
CN1CCN(S(=O)(=O)c2cccc(C(=O)O)c2)CC1 | -1.21% (inactive)
O=C(O)c1ccc(NC(=O)c2cccs2)cc1 | -4.2% (inactive)
Cn1c(SCC(=O)OC2CCCCC2)nnc1-c1ccc(S(=O)(=O)N2CCCC2)cc1 | -0.74% (inactive)
CCCOC(=O)c1c(NC(=O)c2cnn3c2NC(c2ccccc2)CC3C(F)(F)F)sc2c1CCCC2 (stereo unspecified) | 4.09% (inactive)
CCOC(=O)c1ccccc1NC(=S)N1CCC(C(N)=O)CC1 | 4.08% (inactive)
Cc1cc(/C=N/NC(N)=O)c(C)n1C1CCCCC1 | 2.71% (inactive)
COC(=O)CNC(=O)c1ccccc1[N+](=O)[O-] | -1.1% (inactive)
CC12CN(NC(=O)c3ccc(Cl)cc3)C3(C#N)CC1CCC23C (stereo unspecified) | 7.74% (inactive)

SMILES | inhibition
COc1cc(/C=C(\C#N)C(=O)Nc2ccc3ccccc3c2)c([N+](=O)[O-])cc1OC | -8.56% (inactive)
COc1ccc(/C=N/NC(=O)Nc2ccc3nsnc3c2)c(OC)c1 | -1.6% (inactive)
O=C(CSc1nc2ccccc2o1)N1c2ccccc2Sc2ccc(Cl)cc21 | 71.7% (active)
O=[N+]([O-])c1ccccc1NCc1ccc(Cl)cc1 | -7.18% (inactive)
CC(C)c1ccc(N2CCN(C(=O)c3ccccc3NC(=O)/C=C(\C(=O)O)c3ccccc3)CC2)cc1 | 100% (active)
CCCCn1nc(C(=O)OCC(=O)Nc2sccc2C(N)=O)c2ccccc2c1=O | -6.96% (inactive)
Cc1ccc(CN(Cc2cccnc2)C(=S)Nc2cc(Cl)ccc2C)cc1 | 93.8% (active)
CCOc1ccccc1C1CC(c2ccccc2)Nc2nc(N)nn21 (stereo unspecified) | -1.13% (inactive)
Cc1cc(OC(=O)c2ccccc2)c([N+](=O)[O-])c(=O)[nH]1 | -2.98% (inactive)
COc1ccc(-c2n[nH]c(C)c2-c2ccc(OC)c(OC)c2)c(O)c1 | 4.64% (inactive)
Cc1nc2ccccc2c2oc(C(=O)NCC3CCCO3)cc12 (stereo unspecified) | 11.4% (inactive)
CCN(CC)CCOCCOc1ccc(Cl)c2ccccc12 | 99.7% (active)
COc1ccc(CCNC(=O)COC(=O)/C=C/c2cccs2)cc1OC | 4.8% (inactive)
COc1ccccc1OCCNc1cc(N2CCOCC2)ccc1[N+](=O)[O-] | 2.32% (inactive)
FC(F)(F)c1cccc(N/N=C/c2ccccc2)c1 | -13.1% (inactive)
Cn1cc(CN2CCCCC2c2ccccn2)c(-c2ccc3c(c2)OCCO3)n1 (stereo unspecified) | -2.73% (inactive)
CSc1ncnc2sc(C)c(C)c12 | -8.93% (inactive)
COC(=O)C1=C(C)Nc2ncnn2C1c1cccnc1 (stereo unspecified) | -4.12% (inactive)
Cc1ccc(-n2ncc3c2ncn2nc(-c4ccco4)nc32)c(C)c1 | -2.03% (inactive)
CCC(C)NC(=O)CN(C1CCCCC1)S(C)(=O)=O (stereo unspecified) | 1.28% (inactive)
Cc1nc(Nc2ccc(S(=O)(=O)N3CCCC3)cc2)c2nnn(Cc3ccccc3)c2n1 | 0.17% (inactive)
O=C(NNC(=O)C1CCN(c2ncccn2)CC1)c1ccccc1 | -7.74% (inactive)
COc1ccc(C(=O)NNC(=O)c2cc(C)[nH]n2)cc1 | -2.25% (inactive)
CC(C)(C)c1ccc(C(=O)NCCC(=O)NCc2ccco2)cc1 | -5.5% (inactive)

SMILES | inhibition
Cc1cccc(N2CCN(c3ccc(NC(=O)/C=C\C(=O)O)cc3)CC2)c1 | -2.44% (inactive)
CCNC(=O)CC1C(=O)N(c2ccc(OC)cc2)C(=S)N1CCc1ccncc1 (stereo unspecified) | -4.31% (inactive)
O=C(O)/C=C/c1ccc(S(=O)(=O)N2CCCCCC2)cc1 | -3.02% (inactive)
COc1ccc(N2C(=O)CC(Sc3n[nH]c(-c4ccc(C)cc4)n3)C2=O)cc1 (stereo unspecified) | -3.19% (inactive)
O=C(CCCCCn1c(=O)[nH]c2ccccc2c1=O)NCCc1c[nH]c2ccccc12 | 97.7% (active)
Oc1c(C(c2ccccn2)N2CCOCC2)ccc2cccnc12 (stereo unspecified) | 5.34% (inactive)
Cc1cnc(C(=O)N2CCCC(C(=O)c3ccc(C(F)(F)F)cc3)C2)cn1 (stereo unspecified) | 3.62% (inactive)
CCOC(=O)C(C)n1nc(-c2ccccc2)c2ccccc2c1=O (stereo unspecified) | 12.5% (inactive)
Cc1ccc(CNC(=O)c2cccnc2Cl)cc1 | 0.71% (inactive)
Cc1ccc(C(=O)N/C(=C\c2cccs2)C(=O)NCCc2ccccn2)cc1C | 16.6% (inactive)
N#Cc1ccc(-c2nc3cc(C#N)c(C#N)cc3nc2-c2ccccc2)cc1C#N | 59% (active)
O=C(NNC(=O)c1cc2c(s1)CCCC2)c1ccccc1 | 78.1% (active)
O=c1[nH]c(=S)[nH]c2[nH]c(=S)[nH]c12 | 7.12% (inactive)
CC(=O)NC(Cc1c[nH]c2ccccc12)C(=O)O (stereo unspecified) | -12.4% (inactive)
O=C(C1CCN(S(=O)(=O)c2cccs2)CC1)N1CCCCCC1 | -2.87% (inactive)
CC(C)OCCCNc1ncnc2c1[nH]c1ccc(F)cc12 | 36.3% (inactive)
CCN=c1sc(C(=O)Nc2ccccc2)c(C)n1CC | -3.21% (inactive)
Nc1nc(SCC(=O)N2CCN(S(=O)(=O)c3ccc(Cl)cc3)CC2)n[nH]1 | -1.03% (inactive)
Cc1nnc(SCc2cccc(Cl)c2)n(N)c1=O | 9.66% (inactive)
COc1ccc(CNc2c(CO)cnc3c2cnn3C)cc1 | -4.57% (inactive)
COc1cc2c(cc1OC)CN(C(=O)c1ccc(S(=O)(=O)N3CCCCCC3)cc1)CC2 | 24.6% (inactive)
Cc1cccc(OCC(O)CN2CCN(CCN3C(=O)c4cccc5cccc(c45)C3=O)CC2)c1C (stereo unspecified) | 99.9% (active)
CCOc1ccccc1-n1c(SCC(=O)NCc2ccco2)nnc1-c1ccncc1 | 67.1% (active)
Nc1nc(NCCCN2CCOCC2)nc(Nc2ccccc2)c1[N+](=O)[O-] | 47.8% (inactive)

SMILES | inhibition
Cc1cc(C)c2[nH]c(=O)c(CN(Cc3ccccc3)C(=S)NCCCN(C)C)cc2c1 | 100% (active)
CC1=NCCN1S(=O)(=O)c1cccc([N+](=O)[O-])c1 | 0.00784% (inactive)
Cc1ccc(SCCC(=O)OCC(=O)Nc2ncc(Cl)cc2Cl)cc1 | -4.94% (inactive)
CC(C)NC(=S)N1CCN(C(c2ccccc2)c2ccccc2)CC1 | 7.72% (inactive)
CC(=O)N1C(C)c2ccccc2C(C)(C)CC12CCCCC2 (stereo unspecified) | 10.5% (inactive)
CC(=O)Oc1ccccc1C1=NN(C(C)=O)C(c2ccccc2)C1 (stereo unspecified) | -5.99% (inactive)
COc1ccc(NC(=O)c2sc(N)nc2-c2ccccc2)cc1 | 2.6% (inactive)
CC(C)NC(=S)Nc1cccc2cnccc12 | -1.24% (inactive)
CSc1nc2ccc(S(=O)(=O)N3CCc4ccccc43)cc2s1 | 0.05% (inactive)
O=C(COc1ccccc1F)NNC(=O)c1ccc(N2CCCCC2)c([N+](=O)[O-])c1 | -1.27% (inactive)
CN(CCc1ccccn1)C(=O)CCC1CCCN(Cc2ccccc2OC(F)F)C1 (stereo unspecified) | 67.9% (active)
CCOc1cccc2c1OC1(CCCCC1)N1N=C(c3cccnc3)CC21 (stereo unspecified) | 57.3% (active)
OCCC1CN(Cc2cccn2-c2nccs2)CCN1CCc1ccccc1 (stereo unspecified) | 11.3% (inactive)
CCC(C)(C)NC(=O)C(c1ccccn1)N(C(=O)c1csnn1)c1ccccc1 (stereo unspecified) | -5.39% (inactive)
Cn1c(=N)n(CC(O)c2ccccc2)c2ccccc21 (stereo unspecified) | 3.48% (inactive)
CN(Cc1ccccc1)c1nc2c(c(=O)[nH]c(=O)n2C)n1CCSc1nc2ccccc2[nH]1 | 95% (active)
CCOC(=O)c1sc(C)c2c1NC(C)(c1cccc3ccccc13)NC2=O (stereo unspecified) | 97.3% (active)
Clc1ccc(-c2csc(-c3ccncc3)n2)cc1 | 5.86% (inactive)
Cc1cc(-c2ccc(/C=N/n3cnnc3)o2)c([N+](=O)[O-])cc1C | 2.14% (inactive)
COc1ccccc1NC(=O)COc1ccc(C(=O)OCC(=O)N(C(C)C)C(C)C)cc1OC | -1.06% (inactive)
CC(CC(=O)O)C(=O)c1ccc(Cl)c([N+](=O)[O-])c1 (stereo unspecified) | -1.01% (inactive)
CN(C)C=NC(=O)c1cccn1-c1ncc(C(F)(F)F)cc1Cl | -3.59% (inactive)
Cc1ccccc1CC1(CO)CCCN(Cc2ccc3c(c2)OCCO3)C1 (stereo unspecified) | 70.2% (active)
CC(C)n1c(SCC(=O)Nc2ccccc2N2CCCCC2)nc2c1c(=O)n(C)c(=O)n2C | 58.5% (active)
